# Reference: ChEMBL document CHEMBL3988442, “University of Dundee, Small-Polar-MMV Screening Library” (2021)
# Species: Homo sapiens
# Assay: To identify inhibition of the IFN signalling (Jak-Stat) pathway via expression of an eGFP reporter gene under the control of an IFN-stimulated response element (ISRE) containing MxA promoter.
# Type: functional
# Design: scale not given: direction of the effect not stated beside the values
# Conditions: 30 µM
row,SMILES,Percent Effect [%]
1,CCCc1nc(CN2CCOC(Cn3cncn3)C2)no1 (centres undefined),18.7
2,Cc1nn(C)c(C)c1CNC1CCOc2ccccc21 (centres undefined),20
3,Cc1noc2nc(C3CCN(Cc4cccnc4)CC3)cc(C(F)F)c12,25.1
4,COc1cc(OC)c(C2Nc3cc(Cl)ccc3C3=NCCN32)cc1OC (centres undefined),-10.9

# Molecular target: T1, Tyrosyl-tRNA synthetase, putative (Trypanosoma cruzi (strain CL Brener)) (UniProt Q4DSP6)
# T1 sequence (whole entry): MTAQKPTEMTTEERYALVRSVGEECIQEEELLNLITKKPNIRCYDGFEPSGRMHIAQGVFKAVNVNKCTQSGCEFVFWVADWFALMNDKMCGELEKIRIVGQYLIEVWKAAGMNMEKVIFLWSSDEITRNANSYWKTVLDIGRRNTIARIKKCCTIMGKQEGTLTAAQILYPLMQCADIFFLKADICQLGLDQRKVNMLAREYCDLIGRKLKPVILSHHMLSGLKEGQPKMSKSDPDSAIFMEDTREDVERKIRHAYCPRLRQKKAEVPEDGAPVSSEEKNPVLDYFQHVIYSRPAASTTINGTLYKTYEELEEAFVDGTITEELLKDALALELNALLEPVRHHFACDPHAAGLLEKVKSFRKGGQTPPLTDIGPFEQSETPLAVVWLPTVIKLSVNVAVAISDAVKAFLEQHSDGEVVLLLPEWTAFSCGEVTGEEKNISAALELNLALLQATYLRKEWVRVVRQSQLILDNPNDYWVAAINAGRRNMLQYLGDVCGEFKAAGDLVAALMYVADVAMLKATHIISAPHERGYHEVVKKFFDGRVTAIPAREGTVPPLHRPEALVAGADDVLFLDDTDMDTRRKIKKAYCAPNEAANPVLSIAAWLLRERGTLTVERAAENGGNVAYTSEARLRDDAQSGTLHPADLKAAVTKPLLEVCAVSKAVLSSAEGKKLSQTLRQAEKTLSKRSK
# Assay: Trypanosoma cruzi tyrosyl tRNA synthetase (TcYRS) _High Tyrosine SOP; also: in the data most compounds retested in dose-response had high values
# Type: functional
# Design: scale not given: direction of the effect not stated beside the values
# Conditions: 30 µM
row,SMILES,Percent Effect [%]
1,N#CC1(C(=O)N2CCN(Cc3ccon3)CC2)CCC1,0.493
2,Cc1ccc2c(c1)c(CNC(=O)C1CC(=O)N(C3CCCC3)C1)nn2C (centres undefined),3.7
3,CCOc1cc(C)nc(N2CCN(Cc3nccn3C)CC2)n1,5.26
4,CCN(CC)C(=O)CCNC(=O)N1CCC(c2ccccc2)C1 (centres undefined),0.529
5,CCN1CCOC(CNCc2ccccc2OCC(=O)N(C)C)C1 (centres undefined),1.48
6,CC(NCc1ccc(Cl)o1)c1nnc2n1CCCC2 (centres undefined),6.93
7,Cc1ccc(NC(=O)Cn2cc(I)cn2)cc1,-4.21
8,CC(C)c1nnc2n1CCN(C(=O)CN1Cc3ccccc3C1=O)C2,9.31
9,O=C(c1ccc(Cl)c(Cl)c1)N1CCCC(n2cncn2)C1 (centres undefined),3.96
10,O=C1COc2cc(C(=O)NS(=O)(=O)c3ccccc3F)ccc2N1,-4.43
11,CN(C)[C@@H]1CCN(c2ncccn2)[C@H]1Cc1ccncc1,1.07
12,O=C([C@H]1CCCO1)N1CCc2ncnc(NC3CC3)c2CC1,9.9
13,c1ccc(-c2nnc(CNCCn3cccn3)o2)cc1,6.4
14,CC(C)c1nc2c(n1C)CCN(Cc1nc(-c3cccs3)no1)C2,6.93
15,COCCN1CC[C@@H]2OC[C@H](C(=O)NCc3cccs3)C[C@@H]2C1,-2.16
16,O=C(NCc1ccc(F)cc1)N1CCC(C2OCCO2)CC1,6.38
17,CN(Cc1nnc(C2CC2)n1C)C1CCN(Cc2ccc(F)cc2)C1 (centres undefined),-1.48
18,CN(C(=O)c1cccc2[nH]ncc12)C1CCN(c2ccccn2)CC1,0.952
19,Cc1nnc(N2CCC(CN(C)C(C)C)CC2)c(C#N)c1C,3.81
20,Cc1cc(-c2nnc(SCC(=O)O)n2C(C)c2ccccc2)nn1C (centres undefined),9.47

row,SMILES,Percent Effect [%]
1,CC(C)OCc1ncn2c1CN(Cc1ccc(F)cc1)CCC2,3.24
2,Fc1cnc(N2C[C@H]3CCC[C@@]3(COc3ccccn3)C2)nc1,5.29
3,CCS(=O)(=O)N1CCC2(CCCN(Cc3cc(OC)ccc3F)C2)C1 (centres undefined),6.32
4,COC(=O)c1ccc(C(=O)NS(=O)(=O)c2cncc(Br)c2)cc1,-0.529
5,COc1c(CNC(c2nccn2C)C(C)C)c(C)nn1C (centres undefined),6.37
6,CC(C)c1nc(CN(C)CC2CCN(CCO)CC2)no1,2.65
7,c1ccc2c(N3CCCC3Cn3cccn3)ncnc2c1 (centres undefined),6.93
8,CCOc1ccc(N2CCCN=C2NC(=O)c2ccccc2C)cc1,6.45
9,Cc1csc(N2CCN(C(=O)CCc3ccccn3)CC2)n1,10.3
10,COc1ccc(Cc2nnc(SC)o2)cc1OC,3.83
11,Cn1ncc2c(NCCOc3ccc(F)cc3)nc(C3CCCC3)nc21,5.38
12,COCC1c2c(cnn2C)CCN1Cc1ccoc1 (centres undefined),0.99
13,CC(=O)Nc1nc(CN2CCCCC2Cn2cccn2)cs1 (centres undefined),9.57
14,O=C(NCC1CC1)c1nc(COc2ccc3c(c2)OCO3)no1,4.23
15,Cc1nccc(-c2cccc(NCC(=O)N3CCNC3=O)c2)n1,10.3
16,Cc1ccc(CN2CC3(CCN(C(=O)c4cscn4)C3)C2)s1,7.29
17,CCCc1nc(CN2CCOC(Cn3cncn3)C2)no1 (centres undefined),3.12
18,Cc1nn(C)c(C)c1CNC1CCOc2ccccc21 (centres undefined),0
19,Cc1noc2nc(C3CCN(Cc4cccnc4)CC3)cc(C(F)F)c12,2.15
20,COc1cc(OC)c(C2Nc3cc(Cl)ccc3C3=NCCN32)cc1OC (centres undefined),7.45

# Molecular target: T1, Tyrosyl-tRNA synthetase, putative (Trypanosoma cruzi (strain CL Brener))
# Assay: Trypanosoma cruzi tyrosyl tRNA synthetase (TcYRS) SOP
# Type: functional
# Design: scale not given: direction of the effect not stated beside the values
# Conditions: 30 µM
row,SMILES,Percent Effect [%]
1,N#CC1(C(=O)N2CCN(Cc3ccon3)CC2)CCC1,1.27
2,Cc1ccc2c(c1)c(CNC(=O)C1CC(=O)N(C3CCCC3)C1)nn2C (centres undefined),0
3,CCOc1cc(C)nc(N2CCN(Cc3nccn3C)CC2)n1,7.69
4,CCN(CC)C(=O)CCNC(=O)N1CCC(c2ccccc2)C1 (centres undefined),4.88
5,CCN1CCOC(CNCc2ccccc2OCC(=O)N(C)C)C1 (centres undefined),13.6
6,CC(NCc1ccc(Cl)o1)c1nnc2n1CCCC2 (centres undefined),18.3
7,Cc1ccc(NC(=O)Cn2cc(I)cn2)cc1,-7.69
8,CC(C)c1nnc2n1CCN(C(=O)CN1Cc3ccccc3C1=O)C2,17.1
9,O=C(c1ccc(Cl)c(Cl)c1)N1CCCC(n2cncn2)C1 (centres undefined),3.66
10,O=C1COc2cc(C(=O)NS(=O)(=O)c3ccccc3F)ccc2N1,-11.1
11,CN(C)[C@@H]1CCN(c2ncccn2)[C@H]1Cc1ccncc1,3.7
12,O=C([C@H]1CCCO1)N1CCc2ncnc(NC3CC3)c2CC1,13.4
13,c1ccc(-c2nnc(CNCCn3cccn3)o2)cc1,8.86
14,CC(C)c1nc2c(n1C)CCN(Cc1nc(-c3cccs3)no1)C2,11
15,COCCN1CC[C@@H]2OC[C@H](C(=O)NCc3cccs3)C[C@@H]2C1,5.13
16,O=C(NCc1ccc(F)cc1)N1CCC(C2OCCO2)CC1,13
17,CN(Cc1nnc(C2CC2)n1C)C1CCN(Cc2ccc(F)cc2)C1 (centres undefined),18.5
18,CN(C(=O)c1cccc2[nH]ncc12)C1CCN(c2ccccn2)CC1,2.35
19,Cc1nnc(N2CCC(CN(C)C(C)C)CC2)c(C#N)c1C,11.8
20,Cc1cc(-c2nnc(SCC(=O)O)n2C(C)c2ccccc2)nn1C (centres undefined),12.8

row,SMILES,Percent Effect [%]
1,CC(C)OCc1ncn2c1CN(Cc1ccc(F)cc1)CCC2,12.8
2,Fc1cnc(N2C[C@H]3CCC[C@@]3(COc3ccccn3)C2)nc1,2.56
3,CCS(=O)(=O)N1CCC2(CCCN(Cc3cc(OC)ccc3F)C2)C1 (centres undefined),7.69
4,COC(=O)c1ccc(C(=O)NS(=O)(=O)c2cncc(Br)c2)cc1,2.44
5,COc1c(CNC(c2nccn2C)C(C)C)c(C)nn1C (centres undefined),0
6,CC(C)c1nc(CN(C)CC2CCN(CCO)CC2)no1,9.76
7,c1ccc2c(N3CCCC3Cn3cccn3)ncnc2c1 (centres undefined),28.1
8,CCOc1ccc(N2CCCN=C2NC(=O)c2ccccc2C)cc1,16.1
9,Cc1csc(N2CCN(C(=O)CCc3ccccn3)CC2)n1,25.9
10,COc1ccc(Cc2nnc(SC)o2)cc1OC,11.1
11,Cn1ncc2c(NCCOc3ccc(F)cc3)nc(C3CCCC3)nc21,10
12,COCC1c2c(cnn2C)CCN1Cc1ccoc1 (centres undefined),3.66
13,CC(=O)Nc1nc(CN2CCCCC2Cn2cccn2)cs1 (centres undefined),15.6
14,O=C(NCC1CC1)c1nc(COc2ccc3c(c2)OCO3)no1,2.56
15,Cc1nccc(-c2cccc(NCC(=O)N3CCNC3=O)c2)n1,28.4
16,Cc1ccc(CN2CC3(CCN(C(=O)c4cscn4)C3)C2)s1,-1.24
17,CCCc1nc(CN2CCOC(Cn3cncn3)C2)no1 (centres undefined),10.1
18,Cc1nn(C)c(C)c1CNC1CCOc2ccccc21 (centres undefined),8.64
19,Cc1noc2nc(C3CCN(Cc4cccnc4)CC3)cc(C(F)F)c12,3.9
20,COc1cc(OC)c(C2Nc3cc(Cl)ccc3C3=NCCN32)cc1OC (centres undefined),14.1
